Test systems include EKVX NSCLC; SN12C renal; UO-31 renal; TK-10 renal; ACHN renal; CAKI-1 renal; A498 renal; CCRF-CEM leukemia; MOLT-4 leukemia.
Holding throughout (experiment): NCI-60 one-dose screen, 48 h (100 = growth as untreated, 0 = no growth, -100 = all killed)
What all share (conditions): 10 µM unless noted

The panel holds about 83,000 compounds, 20% with a hit somewhere; the sample as a whole holds those more often.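 96-well plates, one dose, 48 hours. Percent growth reported; active if below 10.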 Values without a mark were called inactive. Activity calls are given as the source filed them.

`C1CCC([PH+](C2CCCCC2)C2CCCCC2[PH+](C2CCCCC2)C2CCCCC2)CC1.[Au].[CH-]1CCCCC1C1CCCC[N-]1` (configuration not stated): the growth in the assay on EKVX NSCLC was -77.6% (active); in the assay on SN12C renal it was -47.3% (active); in the assay on UO-31 renal, -96.3% (active); in the assay with TK-10 renal, -58.7% (active); with ACHN renal, -99.4% (active); in the assay on CAKI-1 renal it was -88% (active). Further, the growth in the assay with A498 renal was -71.1% (active); in the assay with CCRF-CEM leukemia, 2.23% (active); in the assay with MOLT-4 leukemia it was -6.51% (active).
Regarding `CCOC(=O)c1ccc(NC(=O)c2nc(-c3cc(OC)c(OC)c(OC)c3)n(-c3ccc(Cl)cc3)n2)cc1`, the growth with EKVX NSCLC was 94%; in the assay on SN12C renal, 85.2%; with UO-31 renal, 58.8%; with TK-10 renal, 93.3%; in the assay on CAKI-1 renal, 80.7%; with A498 renal, 86%. The figures for the growth with CCRF-CEM leukemia and with MOLT-4 leukemia were 90% and 81.8%, respectively.
With `Cc1ccc2c(n1)C(=O)C(Br)=C(C1CCCC1)C2=O`, the growth in the assay with EKVX NSCLC is 98.9%; with SN12C renal, 95.2%; in the assay on UO-31 renal it was 78.3%; in the assay with TK-10 renal it was 120%; with ACHN renal, 77.9%; in the assay on CAKI-1 renal, 90.8%. Also, the values for the growth in the assay on A498 renal, with CCRF-CEM leukemia and in the assay on MOLT-4 leukemia were 108%, 26.2% and 34.6%, respectively.
With `CCOC(=O)n1cc(-c2nonc2-c2cn(C(=O)OCC)c3ccc(Br)cc23)c2ccccc21`, the growth was 73.3% in the assay with EKVX NSCLC; 88.1% in the assay with SN12C renal; 46.9% with UO-31 renal; 90.8% in the assay on TK-10 renal; 64.5% in the assay on ACHN renal; 60.1% in the assay with CAKI-1 renal. The growth was 82.3% with A498 renal, 87.7% with CCRF-CEM leukemia and 72.2% with MOLT-4 leukemia.
`O=c1c2ccccc2n2cnc3ccc(Cl)c1c32`: the growth with EKVX NSCLC was 62.7%; with SN12C renal, 76.1%; in the assay with UO-31 renal it was 44.8%; in the assay with TK-10 renal it was 49.2%; in the assay on ACHN renal, 50.5%; in the assay on CAKI-1 renal it was 43.1%. For the same compound, the growth in the assay with A498 renal is 54.1%; in the assay with CCRF-CEM leukemia, 95.7%; in the assay with MOLT-4 leukemia it was 89%.
With `COc1ccc(/C=C/C(=O)c2cccc(OCCCCOc3cccc(C(=O)/C=C/c4ccc(OC)c(OC)c4)c3)c2)cc1OC`, the growth was 55% with EKVX NSCLC; 79.9% with SN12C renal; 62% in the assay on UO-31 renal; 114% with TK-10 renal; 77.8% in the assay on ACHN renal; 74.2% in the assay on CAKI-1 renal. Moreover, the growth in the assay on A498 renal was 79.9%; in the assay with CCRF-CEM leukemia, 62.7%; in the assay with MOLT-4 leukemia it was 62.8%.
Turning to `N#Cc1c(-c2ccc(Cl)cc2)nc(NN2C(=O)c3ccccc3C2=O)nc1N1CCOCC1`, the growth is 103% with EKVX NSCLC; 99.9% with SN12C renal; 84.4% with UO-31 renal; 100% with TK-10 renal; 104% in the assay with ACHN renal; 90.4% in the assay with CAKI-1 renal. For the same compound, the figures for the growth in the assay with A498 renal, in the assay with CCRF-CEM leukemia and in the assay on MOLT-4 leukemia were 94.7%, 103% and 97.8%, respectively.
As to `O=S(=O)(NCCNc1nccc(-c2c(-c3ccc(F)c(O)c3)nc3sccn23)n1)c1ccc(O)cc1`, the growth is 56.3% in the assay with EKVX NSCLC; 38.2% in the assay on SN12C renal; 6.46% (active) in the assay with UO-31 renal; 46.3% in the assay on TK-10 renal; 33.3% in the assay with ACHN renal; 27.2% in the assay on CAKI-1 renal. The growth in the assay with A498 renal was 43.4%; in the assay with CCRF-CEM leukemia, 22.2%; in the assay with MOLT-4 leukemia it was 19.3%.
Regarding `Nc1c(C(=O)Nc2ccccc2C(F)(F)F)sc2nc3c(cc12)CCC3`, the growth was 97.1% in the assay on EKVX NSCLC; 101% in the assay on SN12C renal; 98% in the assay on UO-31 renal; 89.9% in the assay with TK-10 renal; 99.6% in the assay with ACHN renal; 101% in the assay on CAKI-1 renal. The growth in the assay with A498 renal was 95.1%; in the assay on MOLT-4 leukemia, 88.1%.
Turning to `COc1cc2c(cc1OCCCN1CCN(CCCOc3cc4c(cc3OC)C(=O)N3CC(F)(F)C[C@H]3C=N4)CC1)N=C[C@@H]1CC(F)(F)CN1C2=O`, the growth is 197% with EKVX NSCLC; 54.7% with SN12C renal; 82.4% in the assay on UO-31 renal; 115% with TK-10 renal; 35% in the assay with CAKI-1 renal; 86.1% in the assay with A498 renal. Moreover, the growth in the assay on CCRF-CEM leukemia is -28.2% (active); with MOLT-4 leukemia, 26.9%.

(Values after PubChem BioAssay (NCI).)
